36 molecules from ChEMBL document CHEMBL3433997, “St. Jude Leishmania screening dataset” (2016) can be followed below.

Assay type in all cases: functional
The target of assay [1] is Solute carrier family 2, facilitated glucose transporter member 1 (Homo sapiens) (UniProt P11166). The experiment in a line: ST_JUDE_LEISH: Cytotoxicity at 2uM final concentration against transgenic Leishmania Mexicana promastigotes LmGLUT1 that are glucose transport deficient and complemented with the human glucose transporter GLUT1. Activity is measured by DNA content using SYBR green in vitro.
Sequence of Solute carrier family 2, facilitated glucose transporter member 1 (Homo sapiens) (P11166 whole entry): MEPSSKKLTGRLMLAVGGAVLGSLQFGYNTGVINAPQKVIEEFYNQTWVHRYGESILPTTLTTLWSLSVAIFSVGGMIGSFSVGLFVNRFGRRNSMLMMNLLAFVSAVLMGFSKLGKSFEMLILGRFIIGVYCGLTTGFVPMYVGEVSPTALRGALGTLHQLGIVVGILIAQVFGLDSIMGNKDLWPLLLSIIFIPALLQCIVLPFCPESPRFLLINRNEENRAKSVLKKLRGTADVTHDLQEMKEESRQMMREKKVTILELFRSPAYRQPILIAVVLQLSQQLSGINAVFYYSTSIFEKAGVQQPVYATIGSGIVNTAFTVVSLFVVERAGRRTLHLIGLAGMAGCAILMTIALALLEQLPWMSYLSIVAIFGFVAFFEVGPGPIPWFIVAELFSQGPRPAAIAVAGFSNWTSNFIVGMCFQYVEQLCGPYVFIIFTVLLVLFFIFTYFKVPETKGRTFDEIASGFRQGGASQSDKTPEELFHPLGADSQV

The target of assay [2] is Hexose transporter 1 (Plasmodium falciparum) (UniProt O97467). The experiment in a line: ST_JUDE_LEISH: Cytotoxicity at 2uM final concentration against transgenic Leishmania Mexicana promastigotes LmPfHT that are glucose transport deficient and complemented with the Plasmodium falciparum hexose transporter. Activity is measured by DNA content using SYBR green in vitro.

In assay [3] the target is Glucose transporter (Leishmania mexicana) (UniProt O61059). The experiment in a line: ST_JUDE_LEISH: Cytotoxicity at 2uM final concentration against transgenic Leishmania Mexicana promastigotes LmGT2 that are glucose transport deficient and complemented with the L. Mexicana glucose transporter 2. Activity is measured by DNA content using SYBR green in vitro.

The structures appear in SMILES notation. Several values for one entry are separate records, joined by “and”; a condition that tells them apart may be missing. Identical values can stand only once.

The term inhibition denotes the change of the read-out against control, counted positive when it falls. Consider `FC(F)(F)c1cccc(N2CCC(CN3CCC(c4c[nH]c5ccccc45)CC3)CC2)n1`, for which the results for the inhibition in assay [1], in assay [2] and in assay [3] were 7.61%, 6.91% and 7.85%, respectively.
With `CCN1CC=C(c2c[nH]c3ccccc23)CC1`, the results for the inhibition in assay [1], in assay [2] and in assay [3] were 0.74%, 1.07% and 0.73%, respectively.
The matching figures for `CCOC(C(=O)OCC1CCCN(C)C1)(c1ccccc1)c1ccccc1` (stereo not drawn): 4.97%, 4.46% and 5.83%.
The matching figures for `CC(NC(C)(C)C)C(O)c1ccc(Cl)c(C(F)(F)F)c1` (stereo not drawn): 1.86%, 0.38% and 1.11%.
The matching figures for `COC(=O)c1ccc(CC(C)NCC(O)c2cccc(C(F)(F)F)c2)cc1C` (stereo not drawn): 0.54%, 1.8% and 0.87%.
Turning to `COc1ccc(C[C@H]2NC[C@H](O)[C@H]2OC(C)=O)cc1`, the inhibition amounted to 105% in assay [1], 103% in assay [2] and 92.1% in assay [3].
The matching figures for `Cc1ccc(C)c(N2CCN(Cc3ccccc3O)CC2)c1`: 0.11%, 1.02% and 2.41%.
The matching figures for `CC[C@H]1CN2CC[C@H]1C[C@H]2[C@H](O)c1cc(-c2ccc(F)cc2C)nc2ccc(OC)cc12`: 4.97%, 1.01% and 2.55%.
Regarding `COC(=O)c1ccc(CC(C)NCC(O)c2cccc(SC(F)(F)F)c2)cc1` (stereo not drawn), the figures for the inhibition in assay [1], in assay [2] and in assay [3] were 2.85%, 4.05% and 4.01%, respectively.
The matching figures for `C#CCOc1ccc(CC(C)NCC(O)c2cccc(C(F)(F)F)c2)cc1` (stereo not drawn): 0.24%, 0.36% and 0.98%.
For `Cc1ccc(C2(O)CC3CCC(C2)N3C)cc1` (stereo not drawn), the inhibition stood at 2.44% in assay [1], 2.72% in assay [2] and 3.25% in assay [3].
For the molecule `Cc1nc2ccccc2n1C1CC2CCC(C1)N2Cc1nccn1-c1ccccc1` (stereo not drawn), the inhibition in assay [1] amounted to 0.86%; in assay [2], 3.24%; in assay [3] it was 2.15%.
The matching figures for `Cc1c(C)c2c(c(C)c1O)CC[C@@](C)(C(=O)N1CCC(CN3CCC(c4c[nH]c5ccccc45)CC3)CC1)O2`: -0.93%, -1.76% and -3.6%.
The matching figures for `NCc1cccc(-c2cccc(CN(C(=O)Nc3ccccc3)C3CCN(Cc4ccccc4)CC3)c2)c1`: 7.36%, 6.75% and 6.25%.
With `O=C(CCc1ccc(Cl)cc1Cl)NC1CCC(CN2CCC(c3c[nH]c4ccccc34)CC2)CC1` (stereo not drawn), the inhibition in assay [1] is 1.11% and 15.9%; in assay [2], -0.14% and 8.88%; in assay [3], -2.05% and 8.96%.
For the molecule `CN1CC=C(c2c[nH]c3ccc(C(=O)c4nccs4)cc23)CC1`, the inhibition was -1.82% in assay [1], -1.47% in assay [2] and -1.62% in assay [3].
As to `CN1CCC(N(C)c2nccc(N3CCN(Cc4cncn4Cc4ccccc4)CC3)n2)CC1`, the inhibition in assay [1] was determined as 12.8%; in assay [2], 12.8%; in assay [3], 10.8%.
Regarding `c1ccc(C(OCCC2CCN(Cc3cccc4cccnc34)CC2)c2ccccc2)cc1`, the inhibition in assay [1] is 9.36%; in assay [2], 8.53%; in assay [3] it was 5.64%.
The matching figures for `CCOC(=O)c1c(C)n(C2CCCCC2)c2cc(Br)c(O)cc12`: -0.53%, -0.38% and -0.74%.
In the same order, the values of `CS(=O)(=O)Nc1ccc2[nH]cc(C3CCN(CC4CCC(NC(=O)/C=C/c5ccccc5Cl)CC4)CC3)c2c1` (stereo not drawn) are -1.96%, 1.23% and -0.23%.
In the same order, the values of `O=C(/C=C/c1ccc(Cl)c(Cl)c1)NC1CCC(CN2CCC(c3c[nH]c4ccccc34)CC2)CC1` (stereo not drawn) are 2.35%, 1.2% and 1.83%.
In the case of `CCN(CC)CCN1C(=O)C(O)(c2ccccc2Cl)c2c1cc(C#N)cc2C(F)(F)F` (stereo not drawn), the inhibition is 2.9% in assay [1], 2.02% in assay [2] and 4.08% in assay [3].
In the case of `CC(C)(C)c1cc(/C=C/C(=O)NC2CCC(CN3CCC(c4c[nH]c5ccccc45)CC3)CC2)cc(C(C)(C)C)c1O` (stereo not drawn), the inhibition is 2.87% and 2.94% in assay [1]; 0.49% and 5.11% in assay [2]; -0.51% and 1.19% in assay [3].
As for `COc1c(F)cc(CC(C)NCC(O)c2cccc(Cl)c2)cc1F` (stereo not drawn), the inhibition is -0.28% in assay [1], -0.81% in assay [2] and -3.56% in assay [3].
In the same order, the values of `Cc1c(C)c2c(c(C)c1O)CC[C@](C)(C(=O)N1CCC(CN3CCC(c4c[nH]c5ccccc45)CC3)CC1)O2` are 3.34%, 4.94% and 0.9%.
In the same order, the values of `CC(Cc1ccc(OCCOc2ccccc2)cc1)NCC(O)c1cccc(Cl)c1` (stereo not drawn) are 0.57%, 1.43% and 1.19%.
In the same order, the values of `NC1=NC2(CCCC2)N(c2ccc(Cl)cc2)C(N)=N1` are 3.05%, 4.23% and 3.83%.
In the case of `O=C(NC1CCC(CN2CCC(c3c[nH]c4ccccc34)CC2)CC1)c1cc2ccccc2o1` (stereo not drawn), the inhibition in assay [1] is 2.54%; in assay [2] it was 0.9%; in assay [3], -2.2%.
With `O=C(/C=C/c1ccc(Cl)c(Cl)c1)N1CCC(CN2CCC(c3c[nH]c4ccc(NS(=O)(=O)c5cccs5)cc34)CC2)CC1`, the inhibition in assay [1] was 6.53%; in assay [2], 5.86%; in assay [3], 5.21%.
`CCCCCc1cc(O)c2c3c(c(=O)oc2c1)CN(C)CC3`: the inhibition is 2.93% in assay [1], 2.18% in assay [2] and 1.87% in assay [3].
The matching figures for `CN(C)CCCOc1ccc(CN2CCC(c3c[nH]c4ccc(NCC5CCCCC5)cc34)CC2)cc1`: 3.02%, 3.5% and 3.06%.
The matching figures for `O=S(=O)(NC1CCC(CN2CCC(c3c[nH]c4ccccc34)CC2)CC1)c1ccc(Cl)c(Cl)c1` (stereo not drawn): -2.62%, -1.92% and -2.55%.
In the same order, the values of `O=C(/C=C/c1ccc(Cl)c(Cl)c1)Nc1cccc(CN2CCC(c3c[nH]c4ccc(O)cc34)CC2)c1` are 0.9%, 1.55% and -0.7%.
Regarding `Cn1cc(CN2CCC(CCOC(c3ccccc3)c3ccccc3)CC2)cn1`, the values for the inhibition in assay [1], in assay [2] and in assay [3] were 12.3%, 9.95% and 5.33%, respectively.
The matching figures for `CC(=O)N(Cc1cccc(-c2cccc(CNCc3ccc4c(c3)OCO4)c2)c1)C1CCN(Cc2ccccc2)CC1`: 6.88%, 7.09% and 7.83%.
The matching figures for `CCCc1c(C(=O)NC2CCC(CN3CCC(c4c[nH]c5ccccc45)CC3)CC2)cnn1-c1ccccc1` (stereo not drawn): 3.14%, 1.15% and 1.83%.
